Assay outcomes from PubChem BioAssay.
12-hLO inh – qHTS Assay for Inhibitors of 12-hLO (12-human lipoxygenase) | Polyunsaturated fatty acid lipoxygenase ALOX12 (Homo sapiens), P18054 | Potency, µM (titrated, usually from 57.1 µM), for the others: top-dose activity change, negative = inhibition, most hits filed as inhibitors | purified 12-hLO, xylenol orange hydroperoxide absorbance | AID 1452, 2008 | actives 0.12% (n = 150,000); active = well fitted curve in the direction sought with a large enough effect; inconclusive = small, poorly fitted or top-dose-only effect, or another doubt; inactive = no such curve, though single readings can be large; an effect the other way counts as inactive or inconclusive; also: potency is read from the fitted curve at half-maximal effect; nearly all actives have a fitted effect of over 55% in size
Target sequence (P18054 whole entry, looked up): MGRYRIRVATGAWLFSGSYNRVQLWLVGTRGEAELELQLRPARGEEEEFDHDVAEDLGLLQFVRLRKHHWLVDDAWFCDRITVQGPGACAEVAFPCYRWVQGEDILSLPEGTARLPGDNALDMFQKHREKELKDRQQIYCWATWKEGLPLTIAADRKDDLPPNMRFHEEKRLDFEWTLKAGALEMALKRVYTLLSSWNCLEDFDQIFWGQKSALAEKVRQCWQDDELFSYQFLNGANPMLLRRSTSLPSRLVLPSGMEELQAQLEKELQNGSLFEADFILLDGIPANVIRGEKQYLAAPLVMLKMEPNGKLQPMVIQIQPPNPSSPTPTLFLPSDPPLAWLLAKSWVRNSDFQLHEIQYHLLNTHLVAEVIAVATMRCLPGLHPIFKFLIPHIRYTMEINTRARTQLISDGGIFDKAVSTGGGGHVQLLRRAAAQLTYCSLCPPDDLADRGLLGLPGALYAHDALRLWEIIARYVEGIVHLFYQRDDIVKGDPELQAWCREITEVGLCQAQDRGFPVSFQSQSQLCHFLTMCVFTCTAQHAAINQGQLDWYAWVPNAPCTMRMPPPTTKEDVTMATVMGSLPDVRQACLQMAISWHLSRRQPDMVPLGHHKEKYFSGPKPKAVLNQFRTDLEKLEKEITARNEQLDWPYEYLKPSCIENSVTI
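Purified human 12hLO (150 nM), preincubated 15 min with compound, then 40 uM arachidonic acid for 30 min, room temperature, Hepes pH 7.0 with 0.01% Triton X-100. Hydroperoxide detected by ferrous iron/xylenol orange; 573/405 nm absorbance ratio gives reaction progress.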
IMPase Li cell – qHTS Assay for Identifying the Cell-Membrane Permeable IMPase Inhibitors: Potentiation with Lithium; CHO-M1 cells, IP1 TR-FRET (IP-One), carbachol + lithium; actives 0.35% (n = 210,000); AID 1457, 2008; Potency, µM (series often up to 59.4 µM), without a hit: top-dose activity, negative = IMPase inhibition, usual class: inhibitors; active = well fitted curve in the direction sought with a large enough effect; inconclusive = small, poorly fitted or top-dose-only effect, or another doubt; inactive = no such curve, though single readings can be large; an effect the other way counts as inactive or inconclusive;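 also: IP1 builds up when IMPase is blocked and the TR-FRET signal falls; potency is read from the fitted curve at half-maximal effect; plate controls were basal vehicle for no effect and high inhibitor control for full effect; nearly all actives have a fitted effect of over 50% in size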
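Steps: plate 2000 CHO-M1 cells per well and culture 16–30 h; add compound and lithium; incubate 30 min, 37C; add d2-IP1 tracer and Eu cryptate anti-IP1 antibody in lysis buffer; read after 10 min at room temperature.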
HPGD block – qHTS Assay for Inhibitors of HPGD (15-Hydroxyprostaglandin Dehydrogenase). 15-hydroxyprostaglandin dehydrogenase [NAD(+)] (Homo sapiens), P15428. purified HPGD, NADH fluorescence kinetic, PGE2 substrate. Potency, µM, for inactives: at the highest dose activity change, negative = inhibition, usual class: inhibitors. actives 4.3% (n = 150,000). AID 894, 2007; also: potency is read from the fitted curve at half-maximal effect
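20 nM HPGD preincubated 15 min at room temperature with compound in 50 mM Tris-HCl pH 8, 0.01% Tween 20. Started with 1 mM NAD+ and 30 uM prostaglandin E2; NADH fluorescence (360/450 nm) read 5 times over 30-s intervals, last minus first.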
ALDH1A1 block – qHTS Assay for Inhibitors of Aldehyde Dehydrogenase 1 (ALDH1A1); Aldehyde dehydrogenase 1A1 (Homo sapiens), P00352; Purified ALDH1A1, NADH fluorescence, propionaldehyde substrate; Potency, µM (doses to about 75.3 µM), inactives show top-dose activity, negative = inhibition, hits mostly inhibitors; actives 7.3% (n = 220,000);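 also: potency is read from the fitted curve at half-maximal effect; plate controls were no enzyme wells and a reference inhibitor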
PNC assembly inh – High Content Assay for Compounds that inhibit the Assembly of the Perinucleolar Compartment; PC3M PTB-GFP, PNC prevalence imaging, 16 h; active compounds read low; activity change (PNC), negative = inhibition, % at 10 µM; actives 3.1% (n = 140,000);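 active = readout at or below -70, meaning at least 70% loss of cells showing the perinucleolar compartment, a nuclear body marking cancer cells; inconclusive = readout between -30 and a set limit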;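 also: plate controls were DMSO wells for no effect and camptothecin positive control wells for full effect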
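Read-out is percentage of cells bearing a perinucleolar compartment, from automated 20x imaging of fixed, Hoechst-stained PC3M PTB-GFP cells. Cells were seeded 4 h, then exposed 16 h to compound (23 nl of library stock) in duplicate plates.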
IMPase inh – qHTS Assay for Identifying the Cell-Membrane Permeable IMPase Inhibitors. Inositol monophosphatase 1 (Rattus norvegicus), P97697. CHO-M1 cells, IP1 accumulation, HTRF TR-FRET ratio. inhibition (IP1 accumulation), % at 46.1 µM. 120,000 tested, under 10 active. AID 901, 2007; active = well fitted curve in the direction sought with a large enough effect in the signal ratio, not every such curve was filed as active; inconclusive = small, poorly fitted or top-dose-only effect, or a change in a side signal; inactive = no such curve, though single readings can be large or run the other way; the % refers to the signal ratio;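 also: cells stimulated with carbachol in lithium chloride buffer; plate controls were DMSO basal wells for no effect and reference inhibitor wells for full effect; higher means more IMPase inhibition seen as more IP1 and lower FRET ratio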
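In this qHTS, compounds (final up to 46 uM) act on CHO-M1 cells that are then activated through the M1 receptor with carbachol, in pH 7.4 buffer containing 50 mM LiCl, for 30 min. IP1 accumulation is quantified by the IP-One immunoassay.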
* = called active by the depositor; [ ] = remark or other dose. Only some compounds are listed: those with a hit (about 11% of all), similar ones and a draw of the others. Unless noted, calls follow the shape of the dose curve; as a rule, active = well fitted inhibition curve with a large enough effect (not every such curve was filed as active); inconclusive = small, poorly fitted or top-dose-only effect, or another doubt; inactive = no such curve, though single readings can be large or run the other way. Unless noted, % is scaled to controls: 0 for no effect and ±100 for the full control effect.

Cc1sc(NC(=O)C2CCCC2)c(C#N)c1C was read as 12-hLO inh -21%, IMPase Li cell 1%, HPGD block 10µM*, ALDH1A1 block 14µM* and PNC assembly inh inconclusive.
`Cc1ccc(-c2nnc(NCc3ccccc3)c3ccccc23)cc1` gave 12-hLO inh 2%, IMPase Li cell 26%, HPGD block 3.2µM*, ALDH1A1 block 6%, PNC assembly inh inconclusive and IMPase inh 0.
Screening COCCOCC(O)CN1CCN(c2ccc(C)cc2)CC1 (stereo not given) returned 12-hLO inh -19%, IMPase Li cell 8%[38.3 µM], HPGD block -3%, ALDH1A1 block 11µM*, PNC assembly inh 1 and IMPase inh 11.
`COC(=O)[C@@]1(Cc2ccc(F)cc2)[C@H]2c3cc(C(=O)N(C)C)n(Cc4cc(F)c(F)c(F)c4)c3C[C@H]2CN1C(=O)c1ccccc1` gave 12-hLO inh 11%, IMPase Li cell -6%, HPGD block -4% and ALDH1A1 block 12%.
Screening CCOc1ccccc1Nc1nc(-c2sc(C)nc2C)cs1 returned IMPase Li cell 13% and ALDH1A1 block 20µM*.
`COc1ccccc1CCNC(=O)C(C)Sc1nc(-c2ccccc2)cc(C(F)(F)F)n1` (stereo not given) gave IMPase inh 5.
For CC[C@H](C)[C@@H](NC(=O)O[C@@H]1Cc2cc(Br)ccc2O[C@H]1c1cccc(OC)c1)C(=O)OC the results were IMPase Li cell 12%, HPGD block -7% and ALDH1A1 block 11%.
Screening CCN=c1scc(-c2ccco2)n1/N=C/c1ccc(O)cc1 returned 12-hLO inh -14%, IMPase Li cell -8%[38.3 µM], HPGD block inconclusive, ALDH1A1 block 20µM*, PNC assembly inh inconclusive and IMPase inh -1.
`Clc1cccc(/C(Cc2nc3ccccc3[nH]2)=N\Nc2ccccc2)c1` gave 12-hLO inh -15%, IMPase Li cell 18%, HPGD block -15%, ALDH1A1 block inconclusive, PNC assembly inh inconclusive and IMPase inh 9.
CN(C)CCN(C(=O)c1ccccc1Cl)c1nc2c(Cl)cccc2s1 was read as 12-hLO inh 1%, IMPase Li cell 16%, HPGD block -20%, ALDH1A1 block 32µM*, PNC assembly inh -15 and IMPase inh 4.
Screening CCc1nc(C)cn1S(=O)(=O)c1cc(C)c(OC)cc1C returned 12-hLO inh 8%, IMPase Li cell -3%[38.3 µM], HPGD block 6%, ALDH1A1 block 10%, PNC assembly inh -12 and IMPase inh -4.
For CCOc1ccc(NC(=O)CSc2nnc(-c3ccccn3)n2N)cc1 the results were 12-hLO inh -4%, IMPase Li cell 5%[38.3 µM], HPGD block -15%, ALDH1A1 block 11µM*, PNC assembly inh inconclusive and IMPase inh -2.
Screening C/C(N)=C(/C#N)C(=O)CSc1nc2ccccc2c(=O)n1-c1ccccc1C returned 12-hLO inh -6%, IMPase Li cell 11%, HPGD block -21%, ALDH1A1 block 28µM* and PNC assembly inh -22.
O=c1cc(N2CCN(c3ccc(F)cc3)CC2)[nH]c(=O)n1C1CCCCC1 was read as 12-hLO inh -2%, IMPase Li cell -5%[38.3 µM], HPGD block -13%, ALDH1A1 block inconclusive, PNC assembly inh 46 and IMPase inh -3.
C=CCn1c(COc2cc(C)ccc2C(C)C)nnc1SCC(=O)c1c(N)n(C)c(=O)n(C)c1=O was read as 12-hLO inh -1%, IMPase Li cell 13%, HPGD block -14%, ALDH1A1 block 7% and PNC assembly inh 35.
For c1ccc2c[n+](Cc3ccnc4ccccc34)ccc2c1 the results were 12-hLO inh 1%[11.4 µM], IMPase Li cell 19%, HPGD block -5% and ALDH1A1 block -1%[13.5 µM].
CCOC(=O)c1sc(=S)n(C)c1NC(=O)c1ccccc1 was read as 12-hLO inh -2%, IMPase Li cell 3%, HPGD block 8.9µM*, ALDH1A1 block 3.5µM*, PNC assembly inh inconclusive and IMPase inh 7.
`C=C1c2ccccc2NC(=S)N1Cc1ccc2c(c1)OCO2` gave IMPase Li cell 3% and ALDH1A1 block -12%.
`CN(C)CCN1C(=O)C(=O)/C(=C(/O)c2ccccc2)C1c1ccccc1F` (stereo not given) gave 12-hLO inh -4%, IMPase Li cell -12%[38.3 µM], HPGD block -16%, ALDH1A1 block 18µM*, PNC assembly inh inconclusive and IMPase inh -5.
Screening O=C(c1ccccc1Br)N1CCN(c2ccc([N+](=O)[O-])c(N3CCOCC3)c2)CC1 returned IMPase Li cell -11% and ALDH1A1 block 7.9µM*.
COc1ccc(/C=C(\C#N)C(=O)OCC(=O)Nc2ccc(C(C)(C)C)cc2)cc1 was read as 12-hLO inh -5%, IMPase Li cell -2%, HPGD block inconclusive, ALDH1A1 block 22µM* and PNC assembly inh -17.
CCCCCC(=O)Nc1ccc(NC(=O)c2cc3ccccc3o2)c(OC)c1 was read as IMPase inh -3.
Cc1cccc(N(C(=O)Nc2ccccc2)C2=NCC(C)S2)c1 (stereo not given) was read as 12-hLO inh 2%, IMPase Li cell -1%[38.3 µM], HPGD block 18µM*, ALDH1A1 block -3%, PNC assembly inh 9 and IMPase inh 6.
`COCC(=O)N1CCC2(CCN(Cc3nccs3)CC2)CC1` gave 12-hLO inh -1%, IMPase Li cell 15%, HPGD block -7% and ALDH1A1 block 9%.
CC(C)(C)c1ccc(NC(=O)N2CCCN(c3ccc([N+](=O)[O-])cn3)CC2)cc1 was read as ALDH1A1 block 16µM*.
